Test results from the supplement of paper PMC10127200.
Counter-ions that a name gives are not always drawn.

Columns and labels:
Assay in all cases: Euclidean distance of Cell Painting phenotypic profile (signed KS, 77 features) to DMSO centroid (dimensionless distance); 5 or 10 uM (library dependent); higher = stronger phenotypic change vs DMSO (phenoactivity)
Conditions in all cases: 48 h
786-O = test system: 786-O
In short: (§1)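 Harmony extracted 77 features from 20X confocal images (9 fields/well) of stained cells, scoring each as a signed Kolmogorov-Smirnov statistic against same-plate vehicle wells. The cells, five cancer lines and a healthy fibroblast line, had received library compounds for 48 h at 10 or 5 uM depending on library, with 0.1% DMSO final. Phenoactivity is the Euclidean distance from each plate-position-corrected, correlation-weighted, top-dose replicate-averaged profile to the median vehicle profile.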

A549 = test system: A549
In short: as §1

DU145 = test system: DU145
In short: as §1

FB = test system: FB
In short: as §1

HEPG2 = test system: HEPG2
In short: as §1

OVCAR4 = test system: OVCAR4
In short: as §1

Row | SMILES | Euclidean distance (786-O) | Euclidean distance (A549) | Euclidean distance (DU145) | Euclidean distance (FB) | Euclidean distance (HEPG2) | Euclidean distance (OVCAR4)
1 | CC(=O)O[C@]1(C(C)=O)CC[C@H]2[C@@H]3C[C@H](C)C4=CC(=O)CC[C@]4(C)[C@H]3CC[C@@]21C [Medroxyprogesterone acetate] | 1.02 | 1.4 | 1.65 | 1.31 | 1 | 1.06
2 | O=C(Nc1cc(C(F)(F)F)cc(C(F)(F)F)c1)c1cc(Cl)ccc1O | 0.884 | 0.772 | 1.02 | 1.14 | 0.971 | 1.48
3 | N#CCNC(=O)c1ccc(-c2ccnc(Nc3ccc(N4CCOCC4)cc3)n2)cc1 [Momelotinib (CYT387)] | 2.83 | 3.71 | 3.36 | 3.49 | 2.74 | 2.48
4 | COc1ccc2cc3[n+](cc2c1OC)CCc1cc2c(cc1-3)OCO2 [Berberine HCl] | 0.872 | 1.5 | 0.626 | 0.96 | 1.8 | 0.946
5 | COc1ccc2[nH]c([S+]([O-])Cc3ncc(C)c(OC)c3C)nc2c1 (stereo unspecified) [Omeprazole Sodium] | 1.03 | 1.11 | 2.39 | 0.71 | 0.957 | 1.07
6 | CC#CC(=O)N1CCC[C@H]1c1nc(-c2ccc(C(=O)Nc3ccccn3)cc2)c2c(N)nccn12 [Acalabrutinib (ACP-196)] | 0.929 | 0.693 | 2.19 | 1.3 | 3.25 | 1.22
7 | C=C1[C@H](CO)[C@@H](O)C[C@@H]1n1cnc2c(=O)[nH]c(N)nc21 [Entecavir] | 1.46 | 1.16 | 1.05 | 1.14 | 1.35 | 1.15
8 | Oc1ccc(/C=C/c2cc(O)cc(O)c2)cc1 [Resveratrol] | 2.22 | 1.93 | 1.94 | 1.74 | 0.81 | 1.92
9 | CC(=O)CCCCn1c(=O)c2c(ncn2C)n(C)c1=O [Pentoxifylline] | 1.07 | 0.613 | 1.06 | 1.39 | 0.754 | 1.67
10 | Cc1ccc(-c2ccc(C)cn2)nc1 [Abametapir] | 1.7 | 1.07 | 0.964 | 1.34 | 1.61 | 0.964
11 | CC(C)(CO)[C@@H](O)C(=O)NCCCO [D panthenol] | 1.37 | 0.791 | 0.819 | 1.14 | 0.659 | 1.64
12 | CN1CCCN=C1/C=C/c1cccs1 [Pyrantel Pamoate] | 1.65 | 0.995 | 0.771 | 1.28 | 0.805 | 1.2
13 | CC1(C)[C@@H](O[C@H]2O[C@H](C(=O)O)[C@@H](O)[C@H](O)[C@H]2O[C@@H]2O[C@H](C(=O)O)[C@@H](O)[C@H](O)[C@H]2O)CC[C@]2(C)[C@H]3C(=O)C=C4[C@@H]5C[C@@](C)(C(=O)O)CC[C@]5(C)CC[C@@]4(C)[C@]3(C)CC[C@@H]12 [Diammonium Glycyrrhizinate] | 1.05 | 1.68 | 1.1 | 0.929 | 0.457 | 1.73
14 | O=C(OC(C(F)(F)F)C(F)(F)F)N1CCN(Cc2ccc(C(F)(F)F)cc2N2CCCC2)CC1 | 1.62 | 1.13 | 0.875 | 1.46 | 1.27 | 1.66
15 | O=C(O)Cc1cccc(OCCCN(Cc2cccc(C(F)(F)F)c2Cl)CC(c2ccccc2)c2ccccc2)c1 | 1.18 | 0.78 | 0.825 | 1.32 | 0.721 | 0.79
16 | CO[C@H]1C[C@@H]2CC[C@@H](C)[C@@](O)(O2)C(=O)C(=O)N2CCCC[C@H]2C(=O)O[C@H]([C@H](C)C[C@@H]2CC[C@@H](O)[C@H](OC)C2)CC(=O)[C@H](C)/C=C(\C)[C@@H](O)[C@@H](OC)C(=O)[C@H](C)C[C@H](C)/C=C/C=C/C=C/1C [Rapamycin (Sirolimus)] | 2.74 | 1.97 | 1.21 | 3.07 | 1.86 | 2.1
17 | CC(C)=CCC/C(C)=C/CC/C(C)=C/CC/C(C)=C/CC/C(C)=C/CC/C(C)=C/CC1=C(C)C(=O)c2ccccc2C1=O [Vitamin K2] | 1.17 | 1.16 | 1.1 | 0.823 | 0.747 | 1.54
18 | CC(C)(C#N)c1ccc(N2C(=O)OCc3cnc4ccc(-c5cnc6ccccc6c5)cc4c32)cc1 | 3.92 | 2.98 | 0.959 | 0.992 | 0.996 | 4.19
19 | CC[C@@H]1/C=C(\C)C[C@H](C)C[C@H](OC)[C@H]2O[C@@](O)(C(=O)C(=O)N3CCCC[C@H]3C(=O)O[C@H](/C(C)=C/[C@@H]3CC[C@H](Cl)[C@H](OC)C3)[C@H](C)[C@@H](O)CC1=O)[C@H](C)C[C@@H]2OC [Pimecrolimus] | 1.47 | 1.85 | 2.17 | 2.13 | 0.886 | 1.29
20 | C=CC(=O)N1CCC(CNc2ncnc(N)c2-c2ccc(Oc3ccccc3)cc2)CC1 [Evobrutinib] | 0.935 | 0.683 | 2.24 | 0.97 | 0.714 | 0.874
21 | COc1cc(NS(C)(=O)=O)ccc1Nc1c2ccccc2nc2ccccc12 [Amsacrine hydrochloride] | 3.5 | 3.49 | 4.13 | 3.04 | 3.28 | 3.46
22 | FC(F)c1nc2ccccc2n1-c1nc(N2CCOCC2)nc(N2CCOCC2)n1 | 2.56 | 3.64 | 3.69 | 2.87 | 2.24 | 3.13
23 | CC(C)(C)c1cnc(CSc2cnc(NC(=O)C3CCNCC3)s2)o1 | 2.67 | 3.69 | 2.93 | 3.38 | 2.81 | 3.27

Row | SMILES | Euclidean distance (786-O) | Euclidean distance (A549) | Euclidean distance (DU145) | Euclidean distance (FB) | Euclidean distance (HEPG2) | Euclidean distance (OVCAR4)
24 | CCCc1nn(C)c2c(=O)[nH]c(-c3cc(S(=O)(=O)N4CCN(C)CC4)ccc3OCC)nc12 [Sildenafil Mesylate] | 1.12 | 0.763 | 0.989 | 1 | 0.692 | 0.995
25 | Clc1ccc2nsnc2c1NC1=NCCN1 [Tizanidine] | 1.07 | 0.538 | 0.815 | 0.569 | 0.572 | 0.608
26 | CN(Cc1cnc2nc(N)nc(N)c2n1)c1ccc(C(=O)N[C@@H](CCC(=O)O)C(=O)O)cc1 [Methotrexate] | 1.77 | 3.08 | 1.05 | 0.72 | 1.55 | 2.57
27 | CCN(CC)CCCCNc1ncc2cc(-c3cc(OC)cc(OC)c3)c(NC(=O)NC(C)(C)C)nc2n1 | 3.18 | 1.42 | 2.75 | 3.93 | 1.84 | 1.16
28 | CCN(CC)Cc1ccc2cc(COC(=O)Nc3ccc(C(=O)NO)cc3)ccc2c1 [Givinostat (ITF2357)] | 2.68 | 3.9 | 2.88 | 3.63 | 4.2 | 3.32
29 | COC(=O)C1=C(C)NC(C)=C(C(=O)OCCN2CCN(C(c3ccccc3)c3ccccc3)CC2)C1c1cccc([N+](=O)[O-])c1 (stereo unspecified) [Manidipine 2HCl] | 1.93 | 2.35 | 1.3 | 1.11 | 1.84 | 1.95
30 | CCCCCCCCCCCCCCCCCC(=O)O [Stearic acid] | 1.24 | 1.11 | 0.794 | 1.08 | 0.463 | 0.768
31 | COc1ccccc1O [Guaiacol] | 0.884 | 0.854 | 0.891 | 1.19 | 0.511 | 1.43
32 | COc1ccc(-c2cc(=O)c3c(OC)c(OC)c(OC)c(OC)c3o2)cc1 [Tangeretin] | 0.981 | 1.05 | 1.17 | 0.742 | 0.656 | 1.06
33 | Cc1cccc(CN2CCN(C(c3ccccc3)c3ccc(Cl)cc3)CC2)c1 (stereo unspecified) [Meclizine 2HCl] | 1.66 | 1.27 | 0.732 | 1.06 | 0.511 | 1.51
34 | Oc1cc(O)cc(/C=C/c2ccc(O)c(O)c2)c1 [Piceatannol] | 0.759 | 1.05 | 0.992 | 1.3 | 2.04 | 0.83
35 | CC(C)NC[C@@H](C(=O)N1CCN(c2ncnc3c2[C@H](C)C[C@H]3O)CC1)c1ccc(Cl)cc1 | 2.01 | 1.92 | 1.44 | 2.24 | 1.1 | 1.13
36 | c1coc(CNc2ncnc3[nH]cnc23)c1 [Kinetin] | 1.36 | 1.02 | 0.682 | 1.33 | 0.627 | 1.72
37 | Oc1ccc2c(c1)CC[C@H](c1ccccc1)[C@@H]2c1ccc(OCCN2CCCC2)cc1 [Lasofoxifene Tartrate] | 2.93 | 2.42 | 3.01 | 2.8 | 4.32 | 2.5
38 | CC1(C)Cc2c(-c3ccccc3)c(-c3ccc(Cl)cc3)c(CC(=O)O)n2C1 [Licofelone] | 0.977 | 1.12 | 1.32 | 1.22 | 0.815 | 1.41
39 | Cc1nc2c([nH]1)-c1ccccc1N(C(=O)c1ccc(NC(=O)c3ccccc3-c3ccccc3)cc1)CC2 [Conivaptan HCl] | 1.3 | 1.1 | 1.42 | 1.28 | 1.72 | 1.57
40 | CC(C)C[C@H](NC(=O)[C@@H](NC(=O)c1cccc(-c2ccccc2)n1)[C@@H](C)O)B(O)O | 4.27 | 4.06 | 4.4 | 3.55 | 4.77 | 5.53
41 | Cn1cc(CNCC2CCN(c3ncc(C(=O)NO)cn3)CC2)c2ccccc21 | 2.78 | 4.19 | 3.88 | 3.5 | 4.44 | 3.65
42 | CC(C)c1cc(C(=O)N2Cc3ccc(CN4CCN(C)CC4)cc3C2)c(O)cc1O | 3.5 | 2.81 | 3.91 | 2.97 | 2.99 | 2.89
43 | CC1(C)[C@@H](O)CC[C@]2(C)[C@H]3C(=O)C=C4[C@@H]5C[C@@](C)(C(=O)O)CC[C@]5(C)CC[C@@]4(C)[C@]3(C)CC[C@@H]12 [Enoxolone] | 1.06 | 0.933 | 0.631 | 0.901 | 0.41 | 1.32
44 | CC(=O)O[C@@]12CO[C@@H]1C[C@H](O)[C@@]1(C)C(=O)[C@H](O)C3=C(C)[C@@H](OC(=O)[C@H](O)[C@@H](NC(=O)OC(C)(C)C)c4ccccc4)C[C@@](O)([C@@H](OC(=O)c4ccccc4)[C@H]21)C3(C)C [Docetaxel Trihydrate] | 3.61 | 3.08 | 3.17 | 2.26 | 2.15 | 2.49
45 | COc1cc(N2CCC(N3CCN(C)CC3)CC2)ccc1Nc1ncc(Cl)c(Nc2ccccc2S(=O)(=O)C(C)C)n1 | 2.54 | 3.06 | 2.48 | 3.6 | 1.66 | 3.35
46 | C[C@H](O)C(=O)Nc1c(I)c(C(=O)NC(CO)CO)c(I)c(C(=O)NC(CO)CO)c1I [Iopamidol] | 0.656 | 0.571 | 0.699 | 1.06 | 0.734 | 1.33
